Results: PubChem BioAssay (Tox21)
Records with an inconclusive call do not appear. The source holds several records for some structures; these can differ, active in one and inactive in another. Activity calls are given as the source filed them. Unless noted, calls come from the whole dose curve; as a rule, active = well fitted curve in the direction sought with a large enough effect in the repeat runs; inconclusive = weak or mixed curves; inactive = no such curve, though single readings can be large; an effect the other way counts as inactive or inconclusive.

How the values were obtained:
[1] = qHTS assay to identify small molecule antagonists of the thyroid receptor (TR) signaling pathway - cell viability counter screen (AID 743064); note: nearly all actives have a fitted effect of over 50% in size
Summary of the method: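 Plate GH3.TRE-Luc cells; incubate 4 h at 37 °C; add compound, then T3 to 1 nM final; incubate 23.5 h; add CellTiter-Fluor; incubate 30 min at 37 °C, 5% CO2; read fluorescence.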

[2] = qHTS assay to identify small molecule antagonists of the thyroid receptor (TR) signaling pathway (AID 743065); note: series mostly up to about 70 µM; nearly all actives have a fitted effect of over 55% in size
Summary of the method: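 Antagonism measured as loss of luciferase signal in GH3 cells stably carrying a TRE-luciferase reporter, co-treated with compound and T3 (1 nM final) for 23.5 h at 37 C. Viability was read in the same well by CellTiter-Fluor.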

[3] = tested on: thyroid hormone receptor (rat, GH3 cells); assay: qHTS assay to identify small molecule agonists of the thyroid receptor (TR) signaling pathway (AID 743066; calls by dose curve)
[4] = target: Estrogen receptor (Homo sapiens) (UniProt P03372); assay: qHTS assay to identify small molecule antagonists of the estrogen receptor alpha (ER-alpha) signaling pathway (AID 743069; active = well fitted curve in the direction sought with a large enough effect in the signal ratio in the repeat runs, not every such curve was filed as active; the % refers to the signal ratio)
Chain of Estrogen receptor (Homo sapiens) (P03372 whole entry, looked up): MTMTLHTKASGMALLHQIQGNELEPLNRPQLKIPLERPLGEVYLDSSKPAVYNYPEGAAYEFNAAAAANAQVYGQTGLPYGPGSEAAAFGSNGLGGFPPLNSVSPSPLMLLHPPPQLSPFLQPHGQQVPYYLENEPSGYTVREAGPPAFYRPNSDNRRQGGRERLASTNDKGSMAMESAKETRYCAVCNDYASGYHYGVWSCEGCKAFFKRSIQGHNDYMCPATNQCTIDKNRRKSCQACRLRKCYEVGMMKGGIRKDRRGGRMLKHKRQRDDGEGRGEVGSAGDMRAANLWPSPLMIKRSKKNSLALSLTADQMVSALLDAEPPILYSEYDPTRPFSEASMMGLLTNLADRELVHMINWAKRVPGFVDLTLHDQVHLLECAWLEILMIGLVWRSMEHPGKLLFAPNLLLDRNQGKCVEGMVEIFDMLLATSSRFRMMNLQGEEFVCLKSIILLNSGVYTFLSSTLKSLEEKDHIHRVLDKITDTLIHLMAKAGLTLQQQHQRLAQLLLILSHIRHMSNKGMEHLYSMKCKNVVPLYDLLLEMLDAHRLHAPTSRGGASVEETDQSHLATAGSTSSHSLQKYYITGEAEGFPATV
Summary of the method: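 Antagonist mode: compounds in DMSO were co-added with 17beta-estradiol to ER-alpha-bla HEK293 cells (2% charcoal-stripped serum) and left 18 h at 37C. Reporter inhibition was measured as FRET fluorescence after 2 h LiveBLAzer substrate at room temperature.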

[5] = qHTS assay to identify small molecule antagonists of the estrogen receptor alpha (ER-alpha) signaling pathway - cell viability counter screen (AID 743074; calls by dose curve;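 note: HEK293 cells carrying ER-alpha-UAS-bla reporter stimulated with 17beta-estradiol; nearly all actives have a fitted effect of over 45% in size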)
[6] = target: Estrogen receptor (Homo sapiens) (UniProt P03372); assay: qHTS assay to identify small molecule agonists of the estrogen receptor alpha (ER-alpha) signaling pathway (AID 743075; calls by dose curve;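 note: HEK293 GripTite cells with ER-alpha and UAS-driven beta-lactamase reporter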)
[7] = target: Estrogen receptor (Homo sapiens) (UniProt P03372); assay: qHTS assay to identify small molecule agonists of the estrogen receptor alpha (ER-alpha) signaling pathway using the BG1 cell line (AID 743079); note: nearly all actives have a fitted effect of over 20% in size; note: potency is the fitted concentration of half-maximal effect
[8] = qHTS assay to identify small molecule antagonists of the estrogen receptor alpha (ER-alpha) signaling pathway using the BG1 cell line (AID 743080; calls by dose curve;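 note: BG1 cells stimulated with 17beta-estradiol alongside compound; series mostly up to about 70 µM; nearly all actives have a fitted effect of over 25% in size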)
Summary of the method: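 Seeding, 24 h rest, compound transfer from DMSO, 17beta-estradiol addition, 21.5 h incubation, CellTiter-Fluor (30 min, 37 C), then ONE-Glo (30 min, room temperature): this sequence was run on BG1-Luc-4E2 reporter cells.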

[9] = qHTS assay to identify small molecule antagonists of the estrogen receptor alpha (ER-alpha) signaling pathway using the BG1 cell line - cell viability counter screen (AID 743081);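 note: compound given together with 17beta-estradiol as the ER stimulus; series mostly up to about 70 µM; nearly all actives have a fitted effect of over 45% in size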
Aromatase (Homo sapiens) = Aromatase (Homo sapiens) (UniProt P11511); assay: qHTS assay to identify aromatase inhibitors (AID 743083); note: series mostly up to about 70 µM; nearly all actives have a fitted effect of over 55% in size
Chain of Aromatase (Homo sapiens) (P11511 whole entry, looked up): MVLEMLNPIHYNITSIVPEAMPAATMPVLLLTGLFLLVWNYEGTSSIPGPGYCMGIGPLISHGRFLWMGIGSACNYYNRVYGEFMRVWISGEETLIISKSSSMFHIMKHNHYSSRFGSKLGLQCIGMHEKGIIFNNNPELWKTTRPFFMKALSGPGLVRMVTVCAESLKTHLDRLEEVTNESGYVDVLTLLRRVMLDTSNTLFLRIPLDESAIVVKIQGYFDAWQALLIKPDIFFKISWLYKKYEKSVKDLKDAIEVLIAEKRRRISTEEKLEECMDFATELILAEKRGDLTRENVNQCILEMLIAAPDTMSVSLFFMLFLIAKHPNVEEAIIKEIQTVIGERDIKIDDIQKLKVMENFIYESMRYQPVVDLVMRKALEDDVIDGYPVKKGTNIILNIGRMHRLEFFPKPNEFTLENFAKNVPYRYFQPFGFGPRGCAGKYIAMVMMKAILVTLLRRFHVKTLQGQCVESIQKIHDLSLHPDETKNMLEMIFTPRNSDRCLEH

[10] = qHTS assay to identify aromatase inhibitors - cell viability counter screen (AID 743084);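 note: cells stimulated with testosterone during compound exposure; nearly all actives have a fitted effect of over 55% in size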
[11] = target: Aryl hydrocarbon receptor (Homo sapiens) (UniProt P35869); assay: qHTS assay to identify small molecule that activate the aryl hydrocarbon receptor (AhR) signaling pathway (AID 743085);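 note: HG2L7.5c1 human HepG2 liver cells with stably integrated DRE-driven firefly reporter; series mostly up to about 70 µM; nearly all actives have a fitted effect of over 15% in size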
Chain of Aryl hydrocarbon receptor (Homo sapiens) (P35869 whole entry, looked up): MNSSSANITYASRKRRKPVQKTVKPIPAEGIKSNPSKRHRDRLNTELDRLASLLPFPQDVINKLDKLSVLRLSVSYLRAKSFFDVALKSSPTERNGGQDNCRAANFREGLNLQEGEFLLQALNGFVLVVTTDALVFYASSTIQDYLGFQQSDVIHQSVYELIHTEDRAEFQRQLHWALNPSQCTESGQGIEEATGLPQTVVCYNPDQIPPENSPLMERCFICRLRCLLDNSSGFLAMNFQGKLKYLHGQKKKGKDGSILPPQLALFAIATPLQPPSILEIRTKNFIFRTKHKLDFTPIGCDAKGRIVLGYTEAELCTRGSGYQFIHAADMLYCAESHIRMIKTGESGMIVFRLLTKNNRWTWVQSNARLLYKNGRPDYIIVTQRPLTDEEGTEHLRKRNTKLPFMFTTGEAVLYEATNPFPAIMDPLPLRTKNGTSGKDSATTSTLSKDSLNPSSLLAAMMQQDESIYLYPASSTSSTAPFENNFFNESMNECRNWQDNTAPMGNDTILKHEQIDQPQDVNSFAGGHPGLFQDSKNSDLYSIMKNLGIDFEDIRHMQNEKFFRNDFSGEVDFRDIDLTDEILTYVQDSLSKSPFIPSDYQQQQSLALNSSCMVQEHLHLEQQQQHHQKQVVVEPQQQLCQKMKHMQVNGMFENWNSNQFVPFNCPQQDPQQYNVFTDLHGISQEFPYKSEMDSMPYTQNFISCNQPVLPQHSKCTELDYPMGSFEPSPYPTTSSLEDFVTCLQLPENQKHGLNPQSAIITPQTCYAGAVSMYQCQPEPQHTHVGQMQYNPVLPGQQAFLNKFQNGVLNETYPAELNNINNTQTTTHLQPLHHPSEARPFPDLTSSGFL
Summary of the method: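 Steps: seed HepG2-AhR-luc cells; allow 5 h at 37C; pin-transfer test compound or vehicle; incubate 24 h at 37C; add viability dye (30 min, 37C) and read fluorescence; add luciferase substrate (30 min, RT) and read luminescence.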

[12] = qHTS assay to identify small molecule that activate the aryl hydrocarbon receptor (AhR) signaling pathway - cell viability counter screen (AID 743086);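 note: HepG2 liver cells carrying the AhR DRE luciferase reporter; series mostly up to about 70 µM; nearly all actives have a fitted effect of over 45% in size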
Summary of the method: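 Cytotoxicity counter screen: CellTiter-Fluor signal (30 min, 37 C) in 4000 HepG2 cells/well carrying the DRE-luciferase reporter, following 24 h compound exposure at 37 C.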

[13] = target: Peroxisome proliferator-activated receptor gamma (Homo sapiens) (UniProt P37231); assay: qHTS assay to identify small molecule agonists of the peroxisome proliferator-activated receptor gamma (PPARg) signaling pathway (AID 743094; active = well fitted activation curve with a large enough effect in the signal ratio in the repeat runs, not every such curve was filed as active; the % refers to the signal ratio)
Chain of Peroxisome proliferator-activated receptor gamma (Homo sapiens) (P37231 whole entry, looked up): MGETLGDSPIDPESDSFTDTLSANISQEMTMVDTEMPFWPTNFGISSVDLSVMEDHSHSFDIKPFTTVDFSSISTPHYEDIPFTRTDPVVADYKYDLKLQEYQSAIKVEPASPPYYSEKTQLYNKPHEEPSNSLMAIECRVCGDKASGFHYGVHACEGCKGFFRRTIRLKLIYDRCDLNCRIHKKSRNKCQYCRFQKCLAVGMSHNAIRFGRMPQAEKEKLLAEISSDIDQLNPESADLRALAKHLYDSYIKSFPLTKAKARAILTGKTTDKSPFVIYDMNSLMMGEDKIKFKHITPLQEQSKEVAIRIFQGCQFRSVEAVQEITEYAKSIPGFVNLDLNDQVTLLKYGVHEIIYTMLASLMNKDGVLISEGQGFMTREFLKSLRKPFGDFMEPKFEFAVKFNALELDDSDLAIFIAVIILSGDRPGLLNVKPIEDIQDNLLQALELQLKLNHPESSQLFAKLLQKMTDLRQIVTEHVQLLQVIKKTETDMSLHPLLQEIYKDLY
Summary of the method: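 Agonism was assessed in a beta-lactamase reporter system, HEK293H cells with a stably integrated UAS-bla construct under PPARg control; the 17 h treatment at 37C preceded a 1 h room-temperature FRET substrate read.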

[14] = qHTS assay for small molecule agonists of the antioxidant response element (ARE) signaling pathway (AID 743202; active = well fitted activation curve with a large enough effect in the signal ratio in the repeat runs, not every such curve was filed as active; the % refers to the signal ratio; note: potency is the fitted concentration of half-maximal effect)
Summary of the method: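 After 16 hours of compound treatment at 37 C, HepG2 cells with a stably integrated ARE-driven beta-lactamase reporter were loaded 2 hours at room temperature with LiveBLAzer B/G FRET substrate and fluorescence intensity measured.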

[15] = qHTS assay for small molecule agonists of the antioxidant response element (ARE) signaling pathway - cell viability counter screen (AID 743203; calls by dose curve; note: nearly all actives have a fitted effect of over 55% in size)
Summary of the method: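 ATP content via CellTiter-Glo luminescence served as the viability measure. Cells: ARE-bla HepG2, 2,000 per well. Exposure: 16 hrs, 37C/5% CO2.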

[16] = qHTS assay for small molecule activators of the heat shock response signaling pathway - cell viability counter screen (AID 743209); note: nearly all actives have a fitted effect of over 50% in size
Summary of the method: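 Compounds dissolved in DMSO were added to overnight-plated HSE-bla HeLa cells and left 5 h at 37 C. Cell viability was quantified by luminescence using CellTiter-Glo.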

[17] = qHTS assay for small molecule activators of the heat shock response signaling pathway (AID 743210; active = well fitted activation curve with a large enough effect in the signal ratio in the repeat runs, with a control signal flat, not every such curve was filed as active; the % refers to the signal ratio; note: series mostly up to about 63 µM)
Summary of the method: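 Compound exposure lasted 5 h at 37 C in HeLa cells carrying a heat-shock-element-driven beta-lactamase reporter. Read-out: fluorescence intensity after 2.5 h room-temperature loading with LiveBLAzer B/G FRET substrate.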

[18] = target: Peroxisome proliferator-activated receptor gamma (Homo sapiens) (UniProt P37231); assay: qHTS assay to identify small molecule antagonists of the peroxisome proliferator-activated receptor gamma (PPARg) signaling pathway (AID 743191; calls by dose curve; note: series mostly up to about 63 µM; nearly all actives have a fitted effect of over 30% in size)
Summary of the method: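 Beta-lactamase reporter under UAS control in HEK293H PPARg-bla cells; compound treatment 17 h at 37C. Read-out: fluorescence intensity after 1 h room-temperature incubation with LiveBLAzer B/G FRET substrate.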

[19] = qHTS assay to identify small molecule antagonists of the peroxisome proliferator-activated receptor gamma (PPARg) signaling pathway - cell viability counter screen (AID 743194); note: nearly all actives have a fitted effect of over 55% in size
Summary of the method: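 Viability was measured as CellTiter-Glo luminescence in GeneBLAzer PPARg UAS-bla HEK293H cells. These cells had been exposed 17 h at 37 C to compounds together with rosiglitazone at 50 nM final, with the beta-lactamase readout taken in the same wells.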

Measured: Potency

CCOC(=O)CC(C)C
not listed: [18] | [19]
inactive: all other assays above

COC(=O)C(C)=O
inactive: all assays above

Cc1ccc(C(=O)C(C)CN2CCCCC2)cc1 (stereo not given)
active: [14] 23.7 µM
26.6 µM (active) and inactive: [7]
not listed: [18]
inactive: all other assays above

N#CCc1cccc(C(F)(F)F)c1
inactive: all assays above

CC(C)(C)C1CCCCC1O (stereo not given)
not listed: [18]
inactive: all other assays above

CCCCCCCCC(CO)CCCCCC (stereo not given)
not listed: [18]
inactive: all other assays above

CCCCCCCCCO
not listed: [14] | [18]
inactive: all other assays above

OCC1CC2CC1C1CCC(CO)C21 (stereo not given)
not listed: [19]
inactive: all other assays above

Cn1c(=O)c2c(ncn2CC(O)CO)n(C)c1=O (stereo not given)
not listed: [18] | [19]
inactive: all other assays above

O=C(O)C1CCC(C(=O)O)CC1 (stereo not given)
inactive: all assays above

Cc1ncsc1CCO
not listed: [13] | [18] | [19]
inactive: all other assays above

CCOC(=S)SSC(=S)OCC
inactive: all assays above

FC(F)(F)C(F)(F)C(F)(F)C(F)(F)C(F)(F)C(F)(F)CCI
not listed: [18]
inactive: all other assays above

NCCCN(CCO)CCO
not listed: [14]
inactive: all other assays above
